Laboratory results from the supplement of paper PMC9897528.

The molecules below were run on Scedosporium aurantiacum CBS 136046 (assay: growth inhibition relative to DMSO control (OD600); higher = more antifungal activity, active = 80 or more; extreme values may be limits of the assay). Conditions: 5 µM; 72 h; 37 °C.
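Further: conidia screened in RPMI 1640 medium under 5% CO2, growth read by spectrophotometer, medium with 0.5% DMSO serving as the untreated reference.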

Growth inhibition, inactive:
COc1ccccc1NC(=O)c1ccccc1Sc1ccc([N+](=O)[O-])cc1 22.6%
CC[C@H]1OC(=O)[C@H](C)[C@@H](O[C@H]2C[C@@](C)(OC)[C@@H](O)[C@H](C)O2)[C@H](C)[C@@H](O[C@@H]2O[C@H](C)C[C@H](N(C)C)[C@H]2O)[C@](C)(O)C[C@@H](C)C(=O)[C@H](C)[C@@H](O)[C@]1(C)O 0.273%
COc1ccc(C(C)(C)C)cc1NC(=O)C(=O)c1ccc(OCCN2CCOCC2)c2ccccc12 9.3%
CCCCCCCc1[nH]c2ccccc2c(=O)c1O 8.25%
CC[C@@H]1C(=O)OC[C@@H]1Cc1cncn1C 0%
CCC[C@H](NC(=O)[C@@H]1[C@H]2CCC[C@H]2CN1C(=O)[C@@H](NC(=O)[C@@H](NC(=O)c1cnccn1)C1CCCCC1)C(C)(C)C)C(=O)C(=O)NC1CC1 4.34%
CC1(C)C[C@H]1C(=O)N/C(=C\CCCCSC[C@@H](N)C(=O)O)C(=O)O 4.68%
NC[C@H]1OB(O)c2c(OCCCO)cccc21 34.1%
CCC(C)n1ncn(-c2ccc(N3CCN(c4ccc(OCC5COC(Cn6cncn6)(c6ccc(Cl)cc6Cl)O5)cc4)CC3)cc2)c1=O (stereo not drawn) 57.2%
CC(=N)N1CC[C@H](SC2=C(C(=O)O)N3C(=O)[C@@H]([C@@H](C)O)[C@H]3C2)C1 5.55%
CC1CN(c2ncnc3c2c(-c2ccccc2)cn3-c2ccc(F)cc2)CC(C)O1 (stereo not drawn) 20.4%
CCOc1ccc(/C=N/NC(=O)C2CC2c2ccc(C(C)(C)C)cc2)cc1OCC (stereo not drawn) 18.4%
Cc1ccc(S(=O)(=O)Nc2cccc3cccnc23)cc1 42.5%
Cc1nc(-c2ccc(C3N(C)c4ccc(F)cc4C(=O)N3c3ccccc3)s2)cs1 (stereo not drawn) 15%
CCCCOC(=O)Nc1cc2nc(C3CCCCC3)[nH]c2cc1N(CC)CC 39.7%
CNc1nc(=O)[nH]cc1F 2.45%
COc1cccc(N2CCN(C3=Nc4c(F)cccc4[C@H](CC(=O)O)N3c3cc(C(F)(F)F)ccc3OC)CC2)c1 9.61%
COc1cc(Cc2cnc(N)nc2N)c2c(c1OC)OC(C1CC1)C=C2 (stereo not drawn) 2.07%
O=C(N[C@H](CCS)C(=O)N[C@H](Cc1ccccc1)C(=O)O)c1cc2ccccc2[nH]1 23.5%
O=C1[C@H](CC[C@H](O)c2ccc(F)cc2)[C@@H](c2ccc(O)cc2)N1c1ccc(F)cc1 13.9%
O=C(O)c1ccc(-n2nc(-c3ccccc3O)nc2-c2ccccc2O)cc1 0.0499%
CCN(CC)CCCC(C)Nc1ccnc2cc(Cl)ccc12 (stereo not drawn) 21.6%
O=S(=O)(NCB(O)O)c1cc2c(Cl)ccc(Cl)c2s1 5.78%
C[C@@H](NC(=O)c1ccccc1-c1ccccc1)B(O)O 0.688%
Nc1nc(O)c2ncn([C@@H]3O[C@H](CO)[C@@H](O)[C@H]3F)c2n1 17.4%
Cc1nc2ccc(Oc3ccccc3)cc2c2c1CCN2CCc1ccccc1 54.5%
CN1c2ccc(Cl)cc2N(c2ccccc2)C(=O)c2cn(Cc3ccc(CN4CCOCC4)cc3)nc21 17.1%
Nc1nc(F)nc2c1ncn2[C@H]1O[C@@H](CO)[C@H](O)[C@@H]1O 33.8%
CCOC(=O)Nc1cc(NC(C)CC(C)CN(CC)CC)c2nc(-c3ccccc3)c(-c3ccccc3)nc2n1 (stereo not drawn) 36.4%
O=C(Nc1ccccc1)N(Cc1cc(Br)ccc1O)c1ccc(F)cc1 40.7%
NCc1ccc(S(N)(=O)=O)cc1 9.4%
O=C(Nc1ccc(N2CCN(C(=O)c3ccccc3)CC2)cc1)c1ccc2c(c1)OCO2 16.5%
O=C(c1ccc(F)cc1)N1CCN2C(=O)c3ccccc3C12c1ccccc1 (stereo not drawn) 12.5%
Nc1ccc(-c2nc3cc(C(F)(F)F)ccc3n2C23CC4CC(CC(C4)C2)C3)cc1 27.1%
CCc1cc(CCC(=O)Nc2ccccc2O)c(O)nc1C 5.23%
FC(F)(F)Oc1ccc(Nc2ccc3cccc(Cl)c3n2)cc1 25.3%
Nc1nc2c(ncn2COC(CO)CO)c(=O)[nH]1 11.1%
Cc1cc(NS(=O)(=O)c2ccc(-c3ccc(F)cc3F)cc2)no1 11.5%
